PI5P4Ka inh: blocks human PI5P4K alpha kinase activity | P48426 | PI5P4Kalpha enzyme, ADP-Glo luminescence, 60 min; hits give low values | max response, % | 330,000 compounds, 1.2% hits; active = max response of -50% or lower; inconclusive = between -30% and -50%; inactive = -30% or higher; note: value at the top dose of about 77 µM; % is set by controls: 0 for no effect and ±100 for the full control effect
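Human PI5P4Kalpha with substrate in 0.038 M HEPES pH 7.4, 0.28 mM EGTA, 0.1% CHAPS, 5% DMSO; reaction started with 5 microM ATP (final), 60 min at room temperature. ADP formed read by ADP-Glo luminescence.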
BAZ2B block: BAZ2B (human) inhibition | Q9UIF8 | AlphaScreen BAZ2B-H3K14Ac peptide displacement | Potency, µM (highest dose often 114 µM), without a hit: at the highest dose activity change, negative = inhibition, most hits filed as inhibitors | 360,000 compounds, 4.4% hits | AID 504333; note: potency is the fitted concentration of half-maximal effect; % is set by controls: 0 for no effect and ±100 for the full control effect; nearly all actives have a fitted effect of over 60% in size
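Complex of BAZ2B and biotin-H3K14Ac (50 nM apiece) forms over 30 min at RT, then faces library compounds up to 110 uM for another 30 min; AlphaScreen beads added, 20 min dark incubation, luminescence read.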
L3MBTL1 block: blocks human L3MBTL1 | Q9Y468 | 230,000 compounds, 0.66% hits | Potency, µM (top dose mostly 57.1 µM), for inactives: top-dose activity, negative = inhibition, actives largely listed as inhibitors | AlphaScreen L3MBTL1–H3K9me1 peptide binding; note: potency is the fitted concentration of half-maximal effect; % is set by controls: 0 for no effect and ±100 for the full control effect; nearly all actives have a fitted effect of over 60% in size
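Read-out is AlphaScreen signal from streptavidin donor and nickel chelate acceptor beads (10 ug/mL final each) bridging L3MBTL1 (50 nM) and biotinylated K9-monomethylated H3(1-15) peptide (75 nM), after 30 min compound exposure at room temperature.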
JMJD2A Tudor inh: inhibitors of human JMJD2A Tudor domain. O75164. AlphaScreen JMJD2A-Tudor / H3K4me3 peptide binding. Potency, µM (doses to about 114 µM), without a hit: top-dose activity change, negative = inhibition, most hits filed as inhibitors. 390,000 compounds, 4.4% hits. AID 504339; note: potency is the fitted concentration of half-maximal effect; % is set by controls: 0 for no effect and ±100 for the full control effect; nearly all actives have a fitted effect of over 50% in size
HP1b binding inh: HP1-beta chromodomain-methylated histone interaction inhibition; P83916; AlphaScreen HP1-beta / biotin-H3K9me3 peptide binding; Potency, µM (doses to about 114 µM), for inactives: top-dose activity change, negative = inhibition, actives largely listed as inhibitors; 390,000 compounds, 0.56% hits; note: potency is the fitted concentration of half-maximal effect; nearly all actives have a fitted effect of over 70% in size
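Compound inhibition of the preformed complex between 50 nM HP1-beta and 50 nM biotinylated H3K9me3 peptide was read by AlphaScreen. Buffer was PBS pH 7.4 with 0.01% Tween-20. Incubations ran 30 min at room temperature, with 10 ug/mL donor/acceptor beads.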
JMJD2E inh: blocks human JMJD2E demethylase activity | B2RXH2 | JMJD2E catalytic domain, FDH-coupled NADH fluorescence (FDH is formaldehyde dehydrogenase) | Potency, µM (highest dose often 57.1 µM), without a hit: at the top dose activity change, negative = inhibition, hits mostly inhibitors | 230,000 compounds, 1.6% hits; active = well fitted inhibition curve with a large enough effect, not every such curve was filed as active; inconclusive = small, poorly fitted or top-dose-only effect, or another doubt; inactive = no such curve, though single readings can be large or run the other way;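 note: potency is the fitted concentration of half-maximal effect; 0% = wells with enzyme and -100% = buffer wells without enzyme; nearly all actives have a fitted effect of over 50% in size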
Active calls of the source: *; u = inconclusive; x = no result given; [ ] = dose if it differs, or a comment. The list is not random: actives were taken first. Their share in the collection is about 5.7%. Unless noted, calls come from the whole dose curve; as a rule, active = well fitted inhibition curve with a large enough effect; inconclusive = small, poorly fitted or top-dose-only effect; inactive = no such curve, though single readings can be large or run the other way.

SMILES	PI5P4Ka inh	BAZ2B block	L3MBTL1 block	JMJD2A Tudor inh	HP1b binding inh	JMJD2E inh
CCOc1ccc(-c2nc(CSCC(=O)NCc3ccc(Cl)cc3)c(C)o2)cc1	x	-7%	x	-27%	-2%	x
CC(C)(C)NC(=O)NC(=O)CSc1ccc(S(=O)(=O)N2CCOCC2)cn1	-5	16%	0%	79µM*	-13%	x
Cc1c(P(=S)(c2ccccc2)c2ccccc2)c2ccccc2n1C/C=C/c1ccccc1	x	x	x	-2%	x	x
CN1CCN(C(c2ccc(C(F)(F)F)cc2)c2ccc3cccnc3c2O)CC1 (configuration not stated)	u	40µM*	x	56µM*	u	x
C=CCn1c(CCC(O)COCCCCC)n[nH]c1=S (configuration not stated)	-5	-20%	1%	20µM*	-14%	9%
O=C1c2ccccc2C(=O)N1c1cccc(=O)[nH]1	x	x	x	-11%	x	x
CCOc1cccc(OCCCNCCCOC)c1	-9	40µM*	2%	2.8µM*	u	-6%
CCOc1ccc(S(=O)(=O)Nc2cccc(-c3ccc(N4CCCC4)nn3)c2)cc1	x	-7%	x	-23%	u	x
Clc1ccc(CNc2ccc(N3CCN(Cc4ccccc4)CC3)cc2)cc1	13	5.6µM*	u	11µM*	18µM*	x
COc1ccc(S(=O)(=O)NCCc2sc(-c3cccc(C)c3)nc2C)cc1	x	-1%	x	-25%	19%[57 µM]	x
CC1CCC(C(C)C)C(OC(=O)C[n+]2cccc(C(N)=O)c2)C1 (configuration not stated)	-75*	-3%	6%	u	-3%	5%
CCn1nnc2cc(C(=O)O)ccc21	-27	-4%	-8%	-8%	9%	2%
Cc1ccc(Cn2c(C(=O)NCc3ccccc3Cl)cc3sccc32)cc1	x	-17%	x	-12%	35%	x
COC(=O)c1ccccc1NC(=O)c1noc2c1CCCC2	x	7%	12%	26%	61%	9%
Cc1ccc(S(=O)(=O)N[C@H](C(=O)OCC(=O)NC(=O)c2cccn2C)C(C)C)cc1	0	x	x	-30%	-7%	x
CS(=O)(=O)N(CC(=O)NCCSc1ccccc1)c1cc(C(F)(F)F)ccc1Cl	x	9%	x	-2%	38%	x
CC(O)CNCCCOc1ccccc1OCc1ccccc1 (configuration not stated)	6	50µM*	4%	3.2µM*	-32%	u
Clc1nc(NCC2CCCO2)c2[nH]cnc2n1 (configuration not stated)	x	x	x	-7%[57.1 µM]	18%[57 µM]	x
O[C@H]1C[C@H](c2ccccc2)N(Cc2cccs2)C[C@@H]1n1cc(-c2ccc(F)cc2)nn1	8	x	x	x	x	x
N#C/C(=C\c1ccc(O)c(O)c1)C(=O)OCCc1cccs1	x	x	x	x	x	22µM*
c1cc2c(cc1-c1csc(NNC3=NCCCCC3)n1)OCCO2	-14	35µM*	x	-26%[11.4 µM]	u	u
COc1cc(C2C(C(=O)c3ccc(C)o3)=C(O)C(=O)N2CCN2CCOCC2)ccc1OCCC(C)C (configuration not stated)	-4	-28%	x	u	16%	x
CCCCC(=O)NC(c1ccc(C(C)C)cc1)c1ccc2cccnc2c1O (configuration not stated)	1	-10%	0%	-15%	54%	x
O=C(Nc1ccc(C(=O)OC[C@@H]2CCCN3CCCC[C@H]23)cc1)c1cccc(Br)c1	0	-6%	3%	-17%	12%	2%
COc1cc(/C=C2/SC(=S)NC2=O)ccc1OS(=O)(=O)c1ccc(C)cc1	-85*	50µM*	-6%	56µM*	u	3%
CN1CCN(Cc2cccc(Oc3ccc(Cl)cc3)c2)CC1	x	-10%	x	-21%	11%	-3%
COc1cccc(N2CCN(C(=O)CCc3c(C)nc4c(c3C)c(=O)n(C)c(=O)n4C)CC2)c1	x	-5%	x	-8%	49%	x
CC1CCCC(N2CCN(C(=O)c3ccc([N+](=O)[O-])cc3)CC2)C1 (configuration not stated)	-1	56µM*	2%	22µM*	u	x
CC(=O)N(C1=C(Cl)C(=O)c2ccccc2C1=O)C1CCCCC1	-87*	22µM*	u	1.6µM*	7.9µM*	u
